Here are results for eight compounds from PubChem BioAssay (NCI).

Compounds without any hit were thinned out: in the full panel of roughly 83,000, 20% have a hit.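 In brief: 96-well plates, 48 h treatment, single concentration, percent growth endpoint.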 Unmarked numbers belong to inactive results. The source made the active and inactive calls. Rule for the calls: active = growth percent below 10; inactive = the rest.

Assay in all cases: NCI-60 one-dose screen, 48 h (100 = growth as untreated, 0 = no growth, -100 = all killed)
Holding throughout (conditions): 10 µM unless noted

Experiment [1] has as its system SK-MEL-2 melanoma.
In experiment [2] the test system is EKVX NSCLC.
The subject of experiment [3] is SN12C renal.
Experiment [4] relates to UO-31 renal.
For experiment [5], the system named is TK-10 renal.
For experiment [6], the system named is ACHN renal.
Experiment [7] relates to CAKI-1 renal.
Experiment [8] concerns A498 renal.
For experiment [9], the system named is CCRF-CEM leukemia.
Experiment [10] has as its system MOLT-4 leukemia.
In experiment [11] the test system is RPMI-8226 leukemia.
Experiment [12] relates to OVCAR-8 ovarian.
In experiment [13] the test system is OVCAR-5 ovarian.
The test system of experiment [14] is OVCAR-4 ovarian.
Experiment [15] deals with SK-OV-3 ovarian.
The subject of experiment [16] is IGROV1 ovarian.
The test system of experiment [17] is OVCAR-3 ovarian.
In experiment [18] the test system is HS 578T breast.
The test system of experiment [19] is NCI/ADR-RES ovarian.

On to `N#Cc1nc(C#N)c(Sc2ccccc2)c(Sc2ccccc2)c1Sc1ccccc1`, for which the growth in experiment [1] was -64.1% (active); in experiment [2] it was 8.11% (active); in experiment [3] it was 0.446% (active); in experiment [4], -72.1% (active); in experiment [5], -36.8% (active); in experiment [6], -78% (active). The growth is 17.7% in experiment [7]; -14.1% (active) in experiment [8]; -7.95% (active) in [9]; -19.2% (active) in experiment [10]; 0.263% (active) in experiment [11]; 3.62% (active) in experiment [12]. Besides, the growth in [13] is -71.3% (active); in [14] it was -11.9% (active); in experiment [15], -10.3% (active); in experiment [16], -67.9% (active); in experiment [17], -87.7% (active); in [18], 55.2%. In experiment [19], the growth was 20.3%.

In the case of `CN(C)CCCn1c(=O)c2ccccc2c2ccccc21`, the growth in experiment [1] is 83.7%; in [2] it was 107%; in experiment [3], 50.6%; in experiment [4], 53.6%; in experiment [5], 79.3%; in experiment [6] it was 42.2%. Besides, the growth was 79.8% in experiment [7]; 104% in experiment [8]; 49.9% in [9]; 51.6% in experiment [10]; 59.9% in experiment [11]; 49.8% in experiment [12]. The growth in [13] was 73.3%; in [14], 86.3%; in [15], 92.3%; in experiment [16] it was 56.2%; in experiment [17], 96.5%; in experiment [18] it was 79.3%. The growth in [19] is 78.3%.

With `CC1=C([Se]CC(OC(=O)CC[Se]c2ccccc2)C(=O)NCCCCCC(=O)OCc2ccccc2)C(=O)c2ccccc2C1=O` (configuration not stated), the growth in experiment [1] is 47.8%; in [2] it was 27.1%; in [3] it was 13.4%; in experiment [4], 15.4%; in [5] it was 40.9%; in experiment [6], 23.8%. For the same compound, the growth in [7] is 32.2%; in [8], 71.9%; in experiment [9] it was 9.75% (active); in experiment [10], 17.1%; in experiment [11] it was 49.1%; in experiment [12], 10.6%. Further, the growth in [13] is 39.7%; in experiment [14], 42.5%; in [15] it was 39.4%; in [16] it was 15.9%; in [17], -3.7% (active); in experiment [18], -13.4% (active). Moreover, the growth in experiment [19] is 11.9%.

For `COc1ccc(C2C(c3nn[nH]n3)=C(N)Oc3c2ccc2ccccc32)cc1` (configuration not stated), the growth in experiment [1] was 61.5%; in experiment [2], 83.4%; in experiment [3], 64.9%; in experiment [4], 45.1%; in experiment [5], 43.8%; in experiment [6] it was 68.6%. Besides, the growth in [7] was 34.3%; in experiment [8], 26.5%; in experiment [9] it was 75.3%; in experiment [10] it was 52.6%; in experiment [11], 66.5%; in [12], 83.8%. In addition, the growth in [13] was 104%; in [14], 83.7%; in [15], 79.5%; in experiment [16], 53.6%; in experiment [17] it was 64.7%; in [18] it was 76.4%. Further, the growth in experiment [19] is 28.3%.

Consider `O=c1ccn2nc3ccccc3c2[nH]1`, for which the growth in [1] was 108%; in experiment [2], 63.6%; in experiment [3], 84.8%; in experiment [4] it was 76.6%; in [5] it was 121%; in experiment [6] it was 91.1%. The growth in [7] was 89.4%; in experiment [8], 125%; in experiment [9] it was 118%; in experiment [10] it was 108%; in experiment [11], 101%; in experiment [12], 114%. For the same compound, the growth was 79.2% in experiment [13]; 111% in experiment [14]; 99.4% in experiment [15]; 110% in experiment [16]; 117% in experiment [17]; 134% in [18]. Further, in experiment [19], the growth is 60.1%.

Turning to `CCc1ccccc1-n1c(-c2ccc(Cl)cc2)cc(-c2ccc(OC)cc2)c(C#N)c1=O`, the growth in [1] was 91.5%; in experiment [2] it was 96.1%; in [3] it was 99.4%; in experiment [4], 81.5%; in experiment [5], 136%; in [6] it was 114%. Also, the growth in [7] is 99.8%; in experiment [8] it was 110%; in [9], -41.4% (active); in experiment [10], 103%; in experiment [11], 78.5%; in experiment [12], 102%. For the same compound, the growth is 94.7% in [13]; 90% in [14]; 103% in experiment [15]; 80% in experiment [16]; 100% in experiment [17]; 98.7% in experiment [18]. The growth in experiment [19] is 95.1%.

Regarding `Cc1ccccc1NC(=O)N/C(N)=N/c1nc(C)c(C)s1`, the growth in [1] was 53.9%; in [2], 55%; in [3], 39.7%; in experiment [4], 54.9%; in experiment [5], 70.3%; in [6] it was 46.5%. The growth in [7] is 31.1%; in experiment [8] it was -17.7% (active); in [9] it was 13.3%; in [10], 30.1%; in [11], 6% (active); in [12], 30.8%. Moreover, the growth is 41.4% in experiment [13]; 49.7% in experiment [14]; 45.2% in experiment [15]; 36.2% in experiment [16]; -1.03% (active) in [17]; 23.6% in experiment [18]. Further, the growth in experiment [19] is 9.02% (active).

In the case of `Cc1cc(=O)oc2c1ccc1oc(C#N)c(C)c12`, the growth in experiment [1] is 115%; in [2], 93.7%; in experiment [3] it was 101%; in [4] it was 94.7%; in experiment [5] it was 89.2%; in experiment [6] it was 103%. For the same compound, the growth in experiment [7] was 106%; in [8], 75.1%; in experiment [9], 6.77% (active); in [10] it was 102%; in [11], 88.9%; in experiment [12], 99.5%. Also, the growth in experiment [13] was 92.4%; in experiment [14] it was 93.1%; in experiment [15], 107%; in experiment [16], 106%; in experiment [17], 98.6%; in [18], 91.2%. For the same compound, in [19], the growth is 96.2%.
